Laboratory results reported in PubChem BioAssay (NCI).
Compounds without any hit were thinned out: in the full panel of roughly 83,000, 20% have a hit.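 Step 1: grow cells in 96-well plates. Step 2: add test compound at a single concentration. Step 3: incubate 48 h. Step 4: record percent growth.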 Activity calls are given as the source filed them. How the source made its calls: active means growth percent below 10; inactive means the rest.

Columns and labels:
Assay in all cases: NCI-60 one-dose screen, 48 h (100 = growth as untreated, 0 = no growth, -100 = all killed)
NCI-H226 lung = conditions: 10 µM
NCI-H322M lung = conditions: 10 µM unless noted
HOP-62 NSCLC = conditions: 10 µM unless noted
NCI-H460 lung = conditions: 10 µM unless noted
HOP-92 NSCLC = conditions: 10 µM unless noted
NCI-H522 lung = conditions: 10 µM
A549/ATCC NSCLC = conditions: 10 µM unless noted
786-0 renal = conditions: 10 µM unless noted
COLO 205 colon = conditions: 10 µM unless noted
DU-145 prostate = conditions: 10 µM unless noted
K-562 leukemia = conditions: 10 µM unless noted
MALME-3M melanoma = conditions: 10 µM unless noted
MDA-MB-231 breast = conditions: 10 µM unless noted
RXF 393 renal = conditions: 10 µM unless noted
SF-268 CNS = conditions: 10 µM unless noted
SF-295 CNS = conditions: 10 µM unless noted
SF-539 CNS = conditions: 10 µM unless noted
UACC-257 melanoma = conditions: 10 µM unless noted
M14 melanoma = conditions: 10 µM unless noted
NCI-H23 lung = conditions: 10 µM unless noted

Measured: growth

Cc1ccc(C)c2c1sc1nc3nc4sc5ccccc5n4c(=N)c3c(=O)n12
inactive: NCI-H226 lung 115% | NCI-H322M lung 120% | HOP-62 NSCLC 97.3% | NCI-H460 lung 95.5% | HOP-92 NSCLC 72.3% | NCI-H522 lung 116% | A549/ATCC NSCLC 111% | 786-0 renal 100% | COLO 205 colon 109% | DU-145 prostate 108% | K-562 leukemia 132% | MALME-3M melanoma 143% | MDA-MB-231 breast 93.5% | RXF 393 renal 122% | SF-268 CNS 95.6% | SF-295 CNS 104% | SF-539 CNS 101% | UACC-257 melanoma 129% | M14 melanoma 94.8%

CCOC(=O)c1c(Cl)c2c(n1Cc1cc(OC)cc(OC)c1)-c1oncc1CCC2
inactive: NCI-H23 lung 44.1% | NCI-H322M lung 55.7% | NCI-H460 lung 12.8% | NCI-H522 lung 28.9% | A549/ATCC NSCLC 28.1% | 786-0 renal 43% | DU-145 prostate 21.5% | MALME-3M melanoma 22.6% | MDA-MB-231 breast 35.5% | RXF 393 renal 21.7% | SF-268 CNS 50.5% | UACC-257 melanoma 72.4% | M14 melanoma 12.7%
active: COLO 205 colon -51.8% | K-562 leukemia 9.73% | SF-295 CNS 6.63% | SF-539 CNS 7.36%

Nc1cc(Br)c(-c2nnc(CCC(=O)c3nc4ccccc4[nH]3)o2)c(Br)c1
inactive: NCI-H23 lung 70.8% | HOP-62 NSCLC 82.2% | NCI-H460 lung 102% | HOP-92 NSCLC 26.3% | NCI-H522 lung 24.6% | A549/ATCC NSCLC 90.7% | 786-0 renal 85.8% | COLO 205 colon 70.6% | DU-145 prostate 103% | K-562 leukemia 27% | MALME-3M melanoma 58.7% | MDA-MB-231 breast 76.7% | RXF 393 renal 92.6% | SF-268 CNS 88.2% | SF-295 CNS 66.3% | SF-539 CNS 93.9% | UACC-257 melanoma 90.7% | M14 melanoma 79.8%

COc1ccc(OC2=C(C#N)C(=N)N3c4ccccc4Sc4ccccc4C3N2)cc1 (centres undefined)
inactive: NCI-H23 lung 87.9% | NCI-H322M lung 97.5% | NCI-H522 lung 97.8% | 786-0 renal 105% | COLO 205 colon 103% | DU-145 prostate 99.7% | K-562 leukemia 148% | MDA-MB-231 breast 60.8% | RXF 393 renal 78% | SF-268 CNS 89.2% | SF-539 CNS 91.5% | UACC-257 melanoma 115% | M14 melanoma 105%

Cn1c(=O)c2c(-c3ccccc3F)n(-c3ccc4c(c3)OCO4)cc2n(C)c1=O
inactive: NCI-H23 lung 95.2% | HOP-62 NSCLC 102% | NCI-H460 lung 99.4% | NCI-H522 lung 91.5% | A549/ATCC NSCLC 99.8% | 786-0 renal 102% | COLO 205 colon 106% | DU-145 prostate 110% | K-562 leukemia 78.7% | MALME-3M melanoma 141% | MDA-MB-231 breast 77.1% | RXF 393 renal 83.3% | SF-268 CNS 97.4% | SF-295 CNS 87.9% | SF-539 CNS 92.7% | UACC-257 melanoma 117% | M14 melanoma 117%
